High-throughput results from PubChem.
Rows were chosen to be rich in hits. Some 9% of all compounds tested hit in one or more screens of this group.
HP1b chromo inh: inhibitors of HP1-beta chromodomain binding to methylated histone tails | P83916 | Potency, µM (series often up to 114 µM), actives largely listed as inhibitors | AID 540317 | 390,000 tested, 0.56% active | AlphaScreen HP1-beta / biotin-H3K9me3 peptide binding; further: nearly all actives have a fitted effect of over 70% in size
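HP1-beta protein (50 nM final) preincubated 30 min at room temperature with biotinylated H3(1-18)K9me3 peptide (50 nM) in PBS pH 7.4, 0.01% Tween-20, then compound added for 30 min. AlphaScreen streptavidin donor/nickel chelate acceptor beads (10 ug/mL final), 30 min dark, luminescence read.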
JMJD2A Tudor: inhibitors of human JMJD2A Tudor domain; O75164; AlphaScreen JMJD2A-Tudor / H3K4me3 peptide binding; Potency, µM (titrated, usually from 114 µM), actives largely listed as inhibitors; 390,000 tested, 4.4% active; further: nearly all actives have a fitted effect of over 50% in size
PLK1 PBD block: blocks phosphopeptide binding to human PLK1 polo-box domain. P53350. Plk1 PBD binding of FITC phosphopeptide, fluorescence polarization. Potency, µM, hits mostly inhibitors. 360,000 tested, 2.8% active. AID 720504; further: series mostly up to about 57 µM; nearly all actives have a fitted effect of over 65% in size
ALOX12 inh: blocks human arachidonate 12S-lipoxygenase; purified 12hLO, xylenol orange hydroperoxide absorbance; Potency, µM (titrated, usually from 108 µM), hits mostly inhibitors; 580,000 tested, 1.1% active
Target sequence (P18054 whole entry, looked up): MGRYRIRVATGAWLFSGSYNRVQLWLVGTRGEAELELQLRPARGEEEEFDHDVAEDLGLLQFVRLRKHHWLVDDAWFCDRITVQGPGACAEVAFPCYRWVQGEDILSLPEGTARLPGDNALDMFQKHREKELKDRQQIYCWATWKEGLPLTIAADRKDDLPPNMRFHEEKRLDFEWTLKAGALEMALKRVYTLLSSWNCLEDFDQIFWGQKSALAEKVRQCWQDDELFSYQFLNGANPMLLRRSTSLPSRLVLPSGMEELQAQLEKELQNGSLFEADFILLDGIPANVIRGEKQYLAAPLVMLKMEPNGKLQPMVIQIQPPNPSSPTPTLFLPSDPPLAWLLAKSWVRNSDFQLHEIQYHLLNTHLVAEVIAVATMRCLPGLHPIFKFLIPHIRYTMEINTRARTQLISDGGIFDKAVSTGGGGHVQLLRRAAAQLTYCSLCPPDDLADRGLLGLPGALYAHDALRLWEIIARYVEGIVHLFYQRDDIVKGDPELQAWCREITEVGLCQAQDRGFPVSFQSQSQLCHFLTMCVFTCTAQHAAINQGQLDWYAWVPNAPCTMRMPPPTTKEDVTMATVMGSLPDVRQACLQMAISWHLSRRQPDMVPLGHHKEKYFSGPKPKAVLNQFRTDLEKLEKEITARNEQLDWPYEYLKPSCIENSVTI
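Hydroperoxide product was detected by ferrous iron/xylenol orange as the 573 to 405 nm absorbance ratio. Arachidonic acid at 40 uM (final) was turned over for 30 min at room temperature by 150 nM human 12hLO, pH 7.0 Hepes buffer, after 15 min compound preincubation.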
G9a inh: inhibitors of human histone lysine methyltransferase G9a. AID 504332. Q96KQ7. Potency, µM (highest dose often 102 µM), hits mostly inhibitors. G9a H3K9 monomethylation, AlphaScreen, 2 h. 350,000 tested, 8.8% active; further: nearly all actives have a fitted effect of over 75% in size
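Step 1: enzyme (final 20 nM) with compound, 15 min RT. Step 2: substrate peptide 500 nM and SAM 20 uM, 2 h RT. Step 3: anti-H3K9me1 antibody and AlphaScreen beads, 10 min, then plate read.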
BAZ2B block: inhibitors of human BAZ2B bromodomain; Potency, µM (series often up to 114 µM), most hits filed as inhibitors; 360,000 tested, 4.4% active; AlphaScreen BAZ2B-H3K14Ac peptide displacement; AID 504333; further: nearly all actives have a fitted effect of over 60% in size
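BAZ2B 50 nM plus b-H3(5-23)K14Ac 50 nM, PBS pH 7.4/0.01% Tween-20, 30 min RT; compound added (max 110 uM), 30 min RT; streptavidin donor/Ni-chelate acceptor beads 10 ug/mL final, 20 min dark; AlphaScreen read.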
Large screens that a line does not name were inactive. The call rests on the fitted dose curve; in most records, active means well fitted curve in the direction sought with a large enough effect; inconclusive means small, poorly fitted or top-dose-only effect, or another doubt; inactive means no such curve, though single readings can be large; an effect the other way counts as inactive or inconclusive.

Cn1c(NC(=O)/C=C/c2ccco2)cc(=O)n(C)c1=O	G9a inh inconclusive
CN(C)CCN(Cc1ccco1)C(=O)c1oc2ccccc2c1NC(=O)COc1ccccc1	HP1b chromo inh inconclusive, JMJD2A Tudor 28µM, PLK1 PBD block inconclusive, ALOX12 inh inconclusive, G9a inh 45µM, BAZ2B block inconclusive
O=C(CC1C(=O)NCCN1Cc1ccccc1C(F)(F)F)NC1CCCCCC1 (stereo unspecified)	G9a inh 44.7µM
CCc1c(C)sc2nc3c(C(=O)N4CCOCC4)cc(C(=O)c4ccccc4O)cn3c(=O)c12	JMJD2A Tudor inconclusive, BAZ2B block inconclusive
COCCOc1cc(NC(=O)c2sccc2Oc2ccc([N+](=O)[O-])cc2F)c(Cl)cc1Cl	none
O=[N+]([O-])c1cc(Br)c(O)c(/C=N/Nc2nnnn2-c2cccc3ccccc23)c1	JMJD2A Tudor 56µM, PLK1 PBD block 13µM, ALOX12 inh 11µM, BAZ2B block 79µM
CSc1ccc(C2C(C#N)=C(N)Oc3c2ccc2ccccc32)cc1 (stereo unspecified)	none (no result: HP1b chromo inh, JMJD2A Tudor, PLK1 PBD block, G9a inh, BAZ2B block)
O=C(COC(=O)c1ccccn1)Nc1ccccc1Cl	JMJD2A Tudor 31.6µM, ALOX12 inh inconclusive, G9a inh 10µM, BAZ2B block inconclusive
COc1cccc(C(=O)Nc2ccc3c(c2)CCCN3C(=O)c2cccs2)c1OC	none
Cn1c(=O)c2nc3ccc(NC(=O)C(F)(F)F)cc3nc2n(C)c1=O	ALOX12 inh inconclusive (no result: PLK1 PBD block)
Cc1ccccc1NC(=O)CSc1nc2ncc(Cl)cc2[nH]1	G9a inh inconclusive
COc1cc(C(=O)OCC(=O)N2CCCCC2C)cc(NC(=O)c2cccs2)c1OC (stereo unspecified)	none
CC(=O)c1cccc(NC(=O)Nc2c(C)nn(C)c2C)c1	none
C=CCN1C(=O)C(O)(CC(=O)c2ccc(OC)cc2OC)c2cc(Br)ccc21 (stereo unspecified)	PLK1 PBD block 8.4µM
Cc1cccc(NNC(=O)C(=O)NNc2cccc(C)c2)c1	ALOX12 inh 1.41µM, G9a inh inconclusive
Cc1ccc(C(c2nnnn2C2CCCC2)N2CCN3CCCC3C2)cc1 (stereo unspecified)	PLK1 PBD block inconclusive
O=c1oc(-c2ccc(F)cc2)nc2ccsc12	none
Cc1onc(-c2ccccc2Cl)c1C(=O)NCC(=O)O	none
CCOC(=O)c1c(N)sc(C(=O)Nc2ccccc2)c1C	HP1b chromo inh inconclusive, PLK1 PBD block 21µM
CCSC(=Nc1ccccc1)C1=C(O)COC1=O	ALOX12 inh inconclusive, G9a inh 35µM, BAZ2B block inconclusive
COc1ccc(CN=C(C#N)C2=C(O)c3ccccc3C2=O)cc1	JMJD2A Tudor inconclusive, ALOX12 inh inconclusive, G9a inh 35µM
CCN(C(=O)CSc1nnc(Nc2ccc(OC)cc2)s1)C1CCS(=O)(=O)C1 (stereo unspecified)	none (no result: G9a inh, BAZ2B block)
COc1ccc2[nH]c(=O)c(CNc3ccccc3)cc2c1	PLK1 PBD block inconclusive, ALOX12 inh inconclusive, G9a inh 35µM
O=C(O)CCn1cc(/C=C\C(=O)c2ccc(Cl)cc2)c(-c2cccc(Br)c2)n1	PLK1 PBD block 24µM, ALOX12 inh inconclusive, BAZ2B block inconclusive
Cc1ccc(-c2n[nH]c(=S)n2/N=C/c2cccs2)cc1	JMJD2A Tudor 28µM, ALOX12 inh inconclusive, G9a inh 1µM
CC(C)C1=Nc2cccc3cccc(c23)N1	PLK1 PBD block 9.5µM, ALOX12 inh inconclusive, G9a inh 28µM, BAZ2B block inconclusive
O=C(O)C1CC=CCC1C(=O)Nc1cccc([N+](=O)[O-])c1 (stereo unspecified)	G9a inh inconclusive, BAZ2B block 89µM
CCN1CCSc2ccc(C(=O)Nc3ccc(NC(C)=O)cc3)cc21	G9a inh 50µM
CCc1ccc(NC(=O)c2ccc(-n3cncn3)c([N+](=O)[O-])c2)cc1	ALOX12 inh inconclusive, G9a inh inconclusive
Cc1ccc(S(=O)(=O)N2CCN(CC(=O)N/N=C/c3ccccc3OCC(=O)O)CC2)cc1	JMJD2A Tudor 40µM (no result: G9a inh)
COc1ccccc1CNC(=O)COC(=O)c1cc(C)nc2ccccc12	none (no result: G9a inh, BAZ2B block)
COc1cccc(/C=N/NC(=O)CO/N=C(\C)c2cccs2)c1OC	none
Cc1csc(NC(=O)c2cnccn2)n1	JMJD2A Tudor 7.9µM, G9a inh 3.5µM, BAZ2B block inconclusive
Cc1cc(C(F)(F)F)nn1Cc1n[nH]c(=S)n1-c1cccc(Cl)c1	JMJD2A Tudor inconclusive, ALOX12 inh inconclusive, G9a inh 25.1µM
N#Cc1c(Cl)nc(-c2ccncc2)nc1-c1ccccc1	JMJD2A Tudor inconclusive, G9a inh 28µM, BAZ2B block 79µM
O=C1c2ccccc2C(Nc2ccc3c(c2)OCCO3)N1Cc1ccccc1 (stereo unspecified)	HP1b chromo inh inconclusive, JMJD2A Tudor 40µM, G9a inh 45µM, BAZ2B block 40µM (no result: ALOX12 inh)
Oc1c(C(c2ccccc2)N2CCCC2)sc2nc(-c3ccco3)nn12 (stereo unspecified)	ALOX12 inh inconclusive, BAZ2B block inconclusive (no result: PLK1 PBD block)
O=S(=O)(c1ccc(Cl)s1)N1CCCCC1	ALOX12 inh inconclusive
Cc1coc(C)c1C(=O)CC1(O)C(=O)N(CCc2ccccc2)c2ccccc21 (stereo unspecified)	ALOX12 inh 40µM, G9a inh inconclusive, BAZ2B block inconclusive
CCCc1c(C)c2ccccc2[nH]c1=O	ALOX12 inh inconclusive
CC(=O)Oc1ccc(C2(C)CC(C)(C)Oc3cc(OC(C)=O)ccc32)c(OC(C)=O)c1 (stereo unspecified)	BAZ2B block inconclusive (no result: G9a inh)
c1ccc(-c2cnnc(-c3ccccn3)n2)cc1	JMJD2A Tudor 11µM (no result: G9a inh, BAZ2B block)
CCOc1cccc(NC(=O)CSc2nncn2N)c1	none (no result: BAZ2B block)
Cc1cc2ccccc2n1CCNC(=O)c1ccc(Br)cc1	none (no result: PLK1 PBD block)
CCOC(=O)c1sc(N)c(C(N)=O)c1C	PLK1 PBD block 24µM, ALOX12 inh inconclusive, G9a inh 40µM (no result: BAZ2B block)
CC(C)Oc1ccc(C(=O)O)cc1	none
COc1ccc(CNS(=O)(=O)NCc2ccc(OC)c(OC)c2)cc1OC	none
CC(C)c1cc(C(C)C)c(S(=O)(=O)NC(c2ccccn2)C23CC2C3)c(C(C)C)c1 (stereo unspecified)	none (no result: HP1b chromo inh, JMJD2A Tudor, G9a inh, BAZ2B block)
O=C1CCN(C(=O)c2cccnc2)CCCC(C(=O)N2CCN(c3ccc(F)cc3)CC2)CCN1 (stereo unspecified)	none (no result: HP1b chromo inh, JMJD2A Tudor, PLK1 PBD block, G9a inh, BAZ2B block)
O=C(CN1CCN(c2ccc(F)cc2)CC1)c1ccc2c(c1)OCO2	G9a inh 32µM
Cc1c(NC(=O)/C(C#N)=C/c2ccc(-c3ccc(Cl)cc3)o2)c(=O)n(-c2ccccc2)n1C	JMJD2A Tudor inconclusive, ALOX12 inh inconclusive, G9a inh 20µM, BAZ2B block 50.1µM
